This note sets out measurements from PubChem BioAssay (NCATS).

Test [1] can be described thus: qHTS Assay for Identifying Gametocytocidal Compounds (AID 743244).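 Also: actives lower the fluorescent signal which means gametocytes are killed.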 As to conditions: P. falciparum 3D7 stage III-V gametocytes, alamarBlue, 72 h; max response: stronger effect = lower value. The essentials: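 Viability read-out was resazurin reduction (alamarBlue, 24 h) measured at Ex 525/Em 598 nm. Beforehand, late-stage (III-V) 3D7 P. falciparum gametocytes at 20,000 cells/well were incubated with compound 72 h at 37C under 5% CO2.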
On the technique in general: In qHTS, concentration-response curves come from the screen itself.

A short description of test [2]: qHTS assay to identify small molecule inhibitors of chordoma cells - UCH-1 (AID 1259355). Also: nearly all actives have a fitted effect of over 55% in size. Also: potency is read from the fitted curve at half-maximal effect; series mostly up to about 46 µM. The essentials:
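A 48hr growth-inhibition format: each drug tested at 15 concentrations together with added auranofin, camptothecin, doxorubicin, rubitecan and topotecan, with cell viability quantified as CellTiter-Glo luminescence.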

The nature of test [3]: qHTS assay to identify small molecule inhibitors of chordoma cells - UCH-2 (AID 1259356). Also: series mostly up to about 46 µM.
A short description of test [4]: qHTS assay for cell viability of HEK293 cells (AID 743288). Also: nearly all actives have a fitted effect of over 50% in size. As to conditions: ATP luminescence (CellTiter-Glo), 18 h; max response: stronger effect = lower value. The essentials: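 Viable-cell counts were inferred from luciferase-based ATP content in HEK293 cells seeded at 2,000/well, pre-incubated ≥5 h, then dosed with DMSO-solubilised compounds for 18 h at 37 C.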
Test [5] is described as follows: qHTS assay for cell viability of the p53RE-bla HCT-116 cell line (AID 743292). Also: nearly all actives have a fitted effect of over 55% in size. The procedure, abridged: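 CellSensor p53RE-bla HCT-116 cells (4,000/well) pre-incubated 5 h at 37 C, then exposed to compounds in DMSO for 16 h at 37 C. Viability read as ATP content by CellTiter-Glo luminescence after 30 min at room temperature.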

“And” between values parts separate entries of the source, which are not always exact repeats. Identical values can stand only once. Inconclusive results are not listed. A number with no mark means an inactive call. The source made the active and inactive calls. Calls follow the shape of the dose curve; as a rule, active = well fitted curve in the direction sought with a large enough effect; inconclusive = small, poorly fitted or top-dose-only effect, or another doubt; inactive = no such curve, though single readings can be large; an effect the other way counts as inactive or inconclusive.
% is scaled to controls: 0 for no effect and ±100 for the full control effect.

Consider `CS(=O)(=O)c1ccc([C@@H](O)[C@@H](COC(=O)CN)NC(=O)C(Cl)Cl)cc1`, for which the max response in test [1] is 0.65%. Besides, the Potency entry in test [2] and in test [3] was “inactive” in each case.

Regarding `CO[C@H]1C[C@@H]2CC[C@@H](C)[C@@](O)(O2)C(=O)C(=O)N2CCCC[C@H]2C(=O)O[C@H]([C@H](C)C[C@@H]2CC[C@@H](OC(=O)C(C)(CO)CO)[C@H](OC)C2)CC(=O)[C@H](C)/C=C(\C)[C@@H](O)[C@@H](OC)C(=O)[C@H](C)C[C@H](C)/C=C/C=C/C=C/1C`, the max response in test [1] is -3.38%. Also, the Potency result in test [2] and in test [3] was “inactive” throughout.

In the case of `CSc1nc2cc(Oc3cccc(Cl)c3Cl)c(Cl)cc2[nH]1`, in test [1], the max response was 0.358%. The Potency result in test [2] and in test [3] was “inactive” throughout.

As to `Cc1cc(-c2ccc(N=Nc3ccc4c(S(=O)(=O)O)cc(S(=O)(=O)O)c(N)c4c3O)c(C)c2)ccc1N=Nc1ccc2c(S(=O)(=O)O)cc(S(=O)(=O)O)c(N)c2c1O`, in test [1], the max response is 18.4% and 0.953%. Also, the Potency result in test [2] and in test [3] was “inactive” in each case.

As for `CC(C)N1CCN(c2ccc(OC[C@H]3CO[C@](Cn4cncn4)(c4ccc(Cl)cc4Cl)O3)cc2)CC1`, in test [1], the max response was 3.43%. The Potency entry in test [2] and in test [3] was “inactive” each time.

`NC(=O)C1c2ccccc2CCc2ccccc21`: the max response in test [1] is -4.56%. In addition, the Potency entry in test [2] and in test [3] was “inactive” throughout.

Consider `OCCN1CCN(CC/C=C2/c3ccccc3Sc3ccc(Cl)cc32)CC1`, for which the max response in test [1] is -5.02%. In addition, the Potency result in test [2] and in test [3] was “inactive” in each case.

With `CC(C)(CO)[C@@H](O)C(=O)NCCCC(=O)O`, the max response in test [1] was -4.37%. Also, the Potency entry in test [2] and in test [3] was “inactive” each time.

Turning to `C[Si](C)(C)O[Si](C)(C)C`, the max response in test [1] was 4.27%; in test [4] it was -0.467%. Besides, the result in test [5] was inactive. Besides, the Potency result in test [2] and in test [3] was “inactive” throughout.

In the case of `CCCCCCCCCCCCCCCCOCCOCCOCCOCCOCCOCCOCCOCCOCCOCCOCCOCCOCCOCCOCCOCCOCCOCCOCCOCCO`, in test [1], the max response was -3.08%. Also, the Potency in test [2] is 35.5 µM (active). The Potency result in test [3] is “inactive”.

Regarding `CN(C)CCOc1ccc(/C(=C(/CCCl)c2ccccc2)c2ccccc2)cc1`, the max response in test [1] is 7.93%. For the same compound, the Potency entry in test [2] and in test [3] was “inactive” in each case.

As to `O=C(c1cc2ccccc2o1)N1CCN(Cc2ccccc2)CC1`, the max response in test [1] was 7.29%. Moreover, the Potency result in test [2] and in test [3] was “inactive” in each case.

Take `CCCCO`: the max response in test [1] was 4.7%; in test [4], 11.1% and -7.83%. The outcome in test [5] was inactive. Also, the Potency result in test [2] and in test [3] was “inactive” throughout.

For `N[C@@H](Cc1cc(I)c(Oc2ccc(O)c(I)c2)c(I)c1)C(=O)O`, the max response is 3.17% in test [1] and -8.83% in test [4]. Also, the compound was called inactive in test [5]. Also, the Potency result in test [2] and in test [3] was “inactive” throughout.

As for `CCCCC`, the max response is 2.54% in test [1] and -0.392% in test [4]. In test [5], the compound was called inactive. The Potency entry in test [2] and in test [3] was “inactive” in each case.

Take `CC(=O)O[C@@H]1CC2CCC1(C)C2(C)C` (some centres undefined): the max response in test [1] was 7.45%. Further, the Potency result in test [2] and in test [3] was “inactive” each time.

Consider `OCCOCCOCCO`, for which the max response is -2.42% in test [1]; -2.87% and -1.37% in test [4]. Besides, in test [5], the compound was called inactive. The Potency entry in test [2] and in test [3] was “inactive” each time.

For `CC(CN1c2ccccc2Sc2cccnc21)N(C)C` (centres undefined), in test [1], the max response was 4.99%. The Potency result in test [2] and in test [3] was “inactive” throughout.

For `COC(=O)[C@H]1[C@H]2C[C@@H]3c4[nH]c5cc(OC)ccc5c4CCN3C[C@H]2C[C@H](OC)[C@@H]1OC`, the max response in test [1] is 15%. For the same compound, the Potency entry in test [2] and in test [3] was “inactive” in each case.

As for `CCN(CC)CCC(=O)N1c2ccccc2Sc2ccc(Cl)cc21`, the max response in test [1] is 2.51%. The Potency result in test [2] and in test [3] was “inactive” throughout.

Turning to `CCN(CC)CCC(=O)N1c2ccccc2Sc2ccc(C(F)(F)F)cc21`, the max response in test [1] was -16%. The Potency result in test [2] and in test [3] was “inactive” throughout.

For the compound `O=C(CCCN1CCC(C(=O)c2ccc(F)cc2)CC1)c1ccc(F)cc1`, in test [1], the max response was 18.4%. Also, the Potency entry in test [2] and in test [3] was “inactive” in each case.

Take `CCCCCCCCCCCCCCCCCC(=O)OCC(C)O` (centres undefined): in test [1], the max response is 2.45%. In addition, the Potency result in test [2] and in test [3] was “inactive” each time.

In the case of `CN1C(C(=O)Nc2ccccn2)C(=O)c2sc(Cl)cc2S1(=O)=O` (centres undefined), the max response in test [1] was 11.6%. In addition, the Potency entry in test [2] and in test [3] was “inactive” each time.

For `COc1ccc(C(=O)/C(Br)=C\C(=O)O)cc1`, the max response in test [1] is 20.3%. Besides, the Potency result in test [2] and in test [3] was “inactive” in each case.

Turning to `O=C1/C(=C\c2cccs2)CCC/C1=C\c1cccs1`, in test [1], the max response is 5.47%. Besides, the Potency result in test [2] and in test [3] was “inactive” in each case.

Take `CCCCCCCCCCCC(=O)OCC(O)CO` (centres undefined): the max response in test [1] was 3.54%. The Potency entry in test [2] and in test [3] was “inactive” throughout.

On to `CC1=CCC2CC1C2(C)C` (centres undefined), for which the max response in test [1] is 3.27%; in test [4], -5.13%. In addition, the compound was classed as inactive in test [5]. Besides, the Potency entry in test [2] and in test [3] was “inactive” throughout.

Regarding `Nc1nccs1`, the values for the max response in test [1] and in test [4] were 1.76% and -5.55%, respectively. Besides, the compound was called inactive in test [5]. The Potency result in test [2] and in test [3] was “inactive” in each case.

Regarding `Cn1cc(NC(=O)c2cc(NC(=O)c3cc(NC=O)cn3C)cn2C)cc1C(=O)NCCC(=N)N`, the max response in test [1] was 6.22%. Besides, the Potency result in test [2] and in test [3] was “inactive” throughout.
